# From PubChem BioAssay AID720582 (The Scripps Research Institute Molecular Screening Center, 2013)
# In all, about 370,000 compounds went through this assay and about 2,300 (0.62%) were called active. This excerpt belongs to a sample that is enriched for actives. Unmarked numbers belong to inactive results.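 Rule for the calls: active = inhibition above a per-campaign cutoff equal to the mean of compounds falling between control-based bounds plus 3 SD (cut at about 20% in these data); inactive = the rest.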
# Biological target: Disintegrin and metalloproteinase domain-containing protein 10 (Homo sapiens) (UniProt O14672)
# Sequence (O14672 214-748 limits assumed): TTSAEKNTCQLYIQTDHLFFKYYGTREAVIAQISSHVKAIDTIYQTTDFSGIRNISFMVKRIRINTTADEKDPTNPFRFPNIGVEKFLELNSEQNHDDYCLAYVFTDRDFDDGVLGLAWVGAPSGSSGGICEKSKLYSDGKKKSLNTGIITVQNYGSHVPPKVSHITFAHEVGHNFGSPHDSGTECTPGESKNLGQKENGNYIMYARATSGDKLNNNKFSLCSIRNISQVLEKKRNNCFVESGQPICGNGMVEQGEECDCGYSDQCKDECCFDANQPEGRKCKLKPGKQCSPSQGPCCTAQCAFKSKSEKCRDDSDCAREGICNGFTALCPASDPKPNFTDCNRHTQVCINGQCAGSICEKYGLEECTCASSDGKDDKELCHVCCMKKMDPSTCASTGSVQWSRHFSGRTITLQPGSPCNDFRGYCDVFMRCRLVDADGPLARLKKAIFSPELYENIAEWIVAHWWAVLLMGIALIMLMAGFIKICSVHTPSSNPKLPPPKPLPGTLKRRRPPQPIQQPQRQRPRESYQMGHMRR
# Experiment: human ADAM10 inhibitors, primary screen, biochemical, QFRET, HTS (AID 720582);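 note: 0% = DMSO wells while the 100% control is not disclosed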
# Details: recombinant ADAM10, EDANS/DABCYL FRET peptide cleavage, 3 h; at 7 µM; hits give high values
row,Compound,inhibition
1,O=C(COC(=O)Cc1ccc(Br)cc1)Nc1ccc(N2CCOCC2)cc1,-15.2%
2,C[C@H]1CN(c2ccc(Br)cc2)C(=O)[C@@H]1CC(=O)Nc1ccc(Br)cc1,-2.69%
3,CCCn1nnnc1NCc1ccc(OC)cc1,0.98%
4,O=C(CN(CC1CCCO1)C(=O)CNS(=O)(=O)c1ccc(Cl)cc1)NCc1ccccc1 (stereo not given),3.32%
5,COc1ccc(C2Nc3ccccc3C(=O)N2Cc2cccs2)cc1COc1c(C)cccc1C (stereo not given),-298%
6,O=C(NCCc1ccc(Cl)cc1Cl)c1cc([N+](=O)[O-])c[nH]c1=O,20.1% (active)
7,C=CCN1C(=O)[C@@H](CC(=O)NCCCOCCCC)[C@]2(C(=O)OCC)CCCCC/C=C/12,-1.99%
8,COC(=O)C[C@@H]1CC[C@@H]2[C@H](COc3ccc(NC(=O)c4cccc(F)c4)cc3C(=O)N2C)O1,9.14%
9,COC(=O)[C@H](C(C)C)N(CCCc1cn(Cc2ccccc2)nn1)S(=O)(=O)c1ccc(F)cc1Br,2.42%
10,Cc1cc(C)nc(NC(=S)N2CCN(c3ccc(C(F)(F)F)cn3)CC2)c1,-0.75%
11,O=C(CNCc1ccc(F)cc1)Nc1ccccc1-c1ccccc1,4.85%
12,Cc1cc(C)cc(OCC(=O)O/N=C(\N)Cc2ccc([N+](=O)[O-])cc2)c1,6.24%
13,FC(F)(F)c1cccc(Cn2ccc3ccc(-c4ccc5ccn(Cc6ccccc6)c5c4)cc32)c1,-38.5%
14,CCOc1ccc(Nc2oc(Cc3ccccc3)nc2C#N)cc1,23.6% (active)
15,COC(=O)[C@@]12CCCCC=C1N(CCc1ccc(Cl)cc1)C(=O)[C@H]2CC(=O)NCc1ccc(OC)c(OC)c1,5.19%
16,C=CCC[C@@H](Cc1ccc(F)cc1)C(=O)OC[C@@H](C)NC(=O)[C@H](CC=C)CC(=O)N(CCO)Cc1ccccc1,8.58%
17,O=C(c1ccccc1)c1ccc(-c2ccccc2C(=O)NC2CCCCN(Cc3ccc(Cl)cc3)C2=O)cc1 (stereo not given),0.76%
18,Cc1cccc(OCCNC(=S)NC(=O)c2cccnc2)c1,2.33%
19,COC(=O)C1CN(CC(C)C)CCS(=O)(=O)N1Cc1ccc(C)cc1 (stereo not given),-14.6%
20,O=C1NC(Nc2nc3ccccc3s2)(C(F)(F)F)C(=O)N1C1CCCCC1 (stereo not given),21% (active)
21,O=C(Oc1cccc(N2C(=O)C3C4c5ccccc5C(c5ccccc54)C3C2=O)c1)c1ccco1 (stereo not given),20.3% (active)
22,c1coc(CCNc2ncnc3ccc(-c4ccc5c(c4)OCO5)cc23)c1,-144%
23,CCOc1ccccc1NC(=O)c1cc(S(=O)(=O)N2CCC3(CC2)OCCO3)ccc1F,-1.65%
24,COC(=O)C1CN(Cc2cn(Cc3ccc(F)cc3)nn2)CCS(=O)(=O)N1Cc1ccc(Cl)cc1 (stereo not given),2.41%
25,C[C@@]12C(=O)N(c3cccc(Br)c3)C(=O)N1[C@H](c1ccc(Cl)cc1)[C@@H]1C(=O)N(C3CCCCC3)C(=O)[C@@H]12,31.7% (active)
26,O=C(CSc1nnc(-c2ccccc2)n1Cc1ccco1)Nc1ccccc1-c1ccccc1,15%
27,O=C(COC(=O)COc1ccccc1F)Nc1cccc(S(=O)(=O)N2CCCCC2)c1,-11.9%
28,COC[C@@H]1CCCN1c1ccc2c(c1)O[C@H](C)CCN(C1CC1)S2(=O)=O,-3.66%

row,Compound,inhibition
1,CCN(c1ccc(NC(=O)COC(=O)CCc2nc3ccccc3n2-c2ccccc2)cc1)C(C)C,15.2%
2,COc1cc(/C=N/O)cc(Br)c1OS(=O)(=O)c1ccc(C)cc1,21.9% (active)
3,C=CCN1C(=O)[C@@H](CC(=O)NCC2CCCCC2)[C@]2(C(=O)OC)CCCCC=C12,5.05%
4,CCOC(=O)c1ccc(NC(=O)c2nc[nH]c2C(=O)N[C@@H](CCCCNC(=O)OC(C)(C)C)C(=O)OC(C)(C)C)cc1,-1.17%
5,O=C(NNC(=O)c1cccc(S(=O)(=O)Nc2ccc(Cl)cc2)c1)c1ccc(=O)[nH]c1,2.04%
6,CCOC(=O)[C@]12CCCC3=C1N(CCC3)C(=O)[C@@H](CC(=O)N1CCSCC1)C2,4.75%
7,CC(=O)N1CCCN(C2=Nc3ccccc3Sc3ccccc32)CC1,1.32%
8,O=C(CSc1nc2ccccc2nc1N1CCCCC1)N1CCN(S(=O)(=O)c2cccc([N+](=O)[O-])c2)CC1,-10.6%
9,COc1cc(NC(=O)COC(=O)c2cnc(C)cn2)c(C)cc1[N+](=O)[O-],2.74%
10,CC(=O)Nc1ccc(N2C(=O)C3C4CC(=O)C(c5ccccc54)C3C2=O)cc1 (stereo not given),-0.65%
11,COc1cccc(NC(=O)C2C(c3ccccc3)C2(Cl)Cl)c1 (stereo not given),19.8% (active)
12,C=CCOC/C=C/C#CCN(CC=C)Cc1ccc(OC)cc1OC,-0.01%
13,Cc1cccc(C(=O)N2CCc3c([nH]c4ccccc34)C2CC(C)C)n1 (stereo not given),-15.2%
14,CCC1(C)Cc2c(sc3nnn(CC(=O)Nc4ccc(Cl)cc4)c(=O)c23)CO1 (stereo not given),20.1% (active)
15,COc1cccc(C2CC(c3cccs3)=NN2C(=O)CSC2=NCCS2)c1OC (stereo not given),-3.83%
16,CCOC(=O)c1cccc(NC(=O)CN(C)S(=O)(=O)c2ccc(-c3cocn3)s2)c1,8.22%
17,COC(=O)[C@]12C[C@H](CC(=O)NCCc3ccccc3OC)C(=O)N(Cc3ccco3)C1=C[C@H](C(C)C)O[C@@H]2C1CC1,-2.42%
18,Cc1[nH]c2ccccc2c1C(=O)COC(=O)c1c(-c2ccccc2)noc1C,24.7% (active)
19,O=C(N1CCOCC1)N1CC[C@H]2[C@H](CCCN2Cc2ccc(F)cc2)C1,-0.66%
20,O=C(CSc1nnc(-c2cccc(Cl)c2)n1Cc1ccco1)Nc1ccc(OCc2ccccc2)cc1,7.99%
21,O=C(c1c[nH]c2ccccc12)N1CCC(Oc2cccnc2)CC1,1.42%
22,O=C(NCC1CC1)c1onc(CSc2ccccc2)c1C(=O)NCC1CC1,4.44%
23,CCC(C)(C)c1ccc(Oc2ccc(NC(=O)COC(=O)C3=COCCO3)cc2)cc1,35.7% (active)
24,C=CCC[C@H](Cc1ccc(F)cc1)C(=O)OC[C@H](C)NC(=O)[C@H](CC=C)CC(=O)N(CCO)Cc1ccccc1,7.82%
25,COC(=O)[C@H](C(C)C)N1CCc2nnn(Cc3ccc(C)cc3)c2-c2ccccc2S1(=O)=O,5.83%
26,Cc1ccccc1CN1CCCCC(NC(=O)c2cccc(C#N)c2)C1=O (stereo not given),-1.06%
27,Cc1ccc(-n2c(SCC(=O)Nc3cccc4ccccc34)nnc2-c2ccccn2)cc1,-6.55%
